Results: PubChem BioAssay (Tox21)
Where “and” joins values, the source holds several entries; their conditions need not be identical. Identical values can stand only once. Results filed as inconclusive are left out. A call without a number means that no potency is given here. Calls of active or inactive are those of the source. Unless noted, the call rests on the fitted dose curve; in most records, active means well fitted curve in the direction sought with a large enough effect in the repeat runs; inconclusive means weak or mixed curves; inactive means no such curve, though single readings can be large; an effect the other way counts as inactive or inconclusive.

experiment: qHTS assay for small molecule disruptors of the mitochondrial membrane potential - cell viability (AID 720634; calls by dose curve;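 further: human HepG2 liver cancer cells; nearly all actives have a fitted effect of over 20% in size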); conditions: HepG2 viability, ATP luminescence (CellTiter-Glo), 1 h; series mostly up to 83.2 µM
Outline: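 HepG2 cells seeded overnight at 37 C, then exposed to compound or DMSO for 1 hr at 37 C, 5% CO2. m-MPI dye added, then CellTiter-Glo for 30 min at room temperature; viability read as ATP luminescence.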

Row | Compound | Potency
1 | Cc1cccnc1 | inactive
2 | NNc1nncc2ccccc12 | inactive
3 | O=C(O)CCCCCCCCCCC(=O)O | inactive
4 | CC(=O)Nc1ccccc1 | inactive
5 | CC(=O)CC(=O)Nc1ccccc1 | inactive
6 | OCC(CO)(CBr)CBr | inactive
7 | CCCCCCCCC/C=C/CC1CC(=O)OC1=O (stereo not given) | inactive
8 | CC[C@H](C)C(=O)O[C@H]1C[C@@H](C)C=C2C=C[C@H](C)[C@H](CC[C@@H]3C[C@@H](O)CC(=O)O3)[C@H]21 | inactive
9 | O=[N+]([O-])c1ccc(/C=C/c2ccc([N+](=O)[O-])cc2S(=O)(=O)O)c(S(=O)(=O)O)c1 | inactive
10 | CC1=CC(=O)NS(=O)(=O)O1 | inactive

experiment: qHTS assay for small molecule disruptors of the mitochondrial membrane potential (AID 720635); conditions: HepG2 mitochondrial membrane potential, Mito-MPS dye ratio; series mostly up to 83.2 µM; further: potency means the concentration at half of the fitted maximal effect
Outline: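 Mitochondrial membrane potential tracked with Mito-MPS dye, red aggregates (ex 540/em 590 nm) against green monomers (ex 490/em 535 nm). Compound treatment 1 hr at 37C, dye 30 min in HepG2.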

Row | Compound | Potency
11 | CCCCC(CC)COC(=O)C(C#N)=C(c1ccccc1)c1ccccc1 (stereo not given) | 27.3 µM (active)
12 | O=C(Oc1ccccc1)c1ccccc1 | inactive
13 | CC1CCC(C(C)C)C(O)C1 (stereo not given) | inactive
14 | O=C(O)[C@H](O)[C@@H](O)[C@H](O)[C@H](O)CO | inactive
15 | CCCSc1ccc2nc(NC(=O)OC)[nH]c2c1 | 4.52 µM (active) and 12.2 µM (active)
16 | O=C(O)CCCC[C@@H]1SC[C@@H]2NC(=O)N[C@@H]21 | inactive
17 | COc1ccc2cc([C@H](C)C(=O)O)ccc2c1 | inactive
18 | O=C(O)c1cc(C(=O)O)cc(S(=O)(=O)O)c1 | inactive
19 | Cc1ccc2oc(=O)ccc2c1 | inactive
20 | Cc1occc(=O)c1O | inactive
21 | CC(c1cc2ccccc2s1)N(O)C(N)=O (stereo not given) | inactive
22 | CC(C)c1ccc(S(=O)(=O)O)cc1 | inactive
23 | COS(C)(=O)=O | inactive
24 | CCCCCC/C(C=O)=C\c1ccccc1 | inactive
25 | CCCCCC1=CCCC1=O | inactive
26 | CCCCCOC(C)=O | inactive
27 | C#C[C@]1(O)CC[C@H]2[C@@H]3CCC4=CC(=O)CC[C@@H]4[C@H]3CC[C@@]21C | inactive
28 | COc1ccc(NC(C)=O)cc1N | inactive
29 | Cc1cccnc1 | inactive
30 | O=C(O)CCCCCCCCCCC(=O)O | inactive
31 | CC(=O)CC(=O)Nc1ccccc1 | inactive
32 | OCC(CO)(CBr)CBr | inactive
33 | CC[C@H](C)C(=O)O[C@H]1C[C@@H](C)C=C2C=C[C@H](C)[C@H](CC[C@@H]3C[C@@H](O)CC(=O)O3)[C@H]21 | 18.8 µM (active) and 62 µM (active) and 60.8 µM (active)
34 | O=[N+]([O-])c1ccc(/C=C/c2ccc([N+](=O)[O-])cc2S(=O)(=O)O)c(S(=O)(=O)O)c1 | inactive
35 | CC1=CC(=O)NS(=O)(=O)O1 | inactive
36 | C=C(C)C(=O)Nc1ccc(Cl)c(Cl)c1 | 19.5 µM (active) and 30.5 µM (active)

experiment: qHTS assay to test for compound auto fluorescence at 590 nm (red) in HepG2 cells (AID 720674); conditions: HepG2 autofluorescence, red 540/590 nm, 1 h; series mostly up to 91.3 µM
Outline: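 1 hr compound incubation on HepG2 cells, 37 C, 5% CO2; plate read ex 540 nm / em 590 nm; intensities reported as Rose Bengal sodium equivalents.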

Row | Compound | outcome
37 | CCCCC(CC)COC(=O)C(C#N)=C(c1ccccc1)c1ccccc1 (stereo not given) | inactive
38 | O=C(Oc1ccccc1)c1ccccc1 | inactive
39 | CC1CCC(C(C)C)C(O)C1 (stereo not given) | inactive
40 | CCCCCCCCCCCCOCCO | inactive
41 | O=C(O)[C@H](O)[C@@H](O)[C@H](O)[C@H](O)CO | inactive
42 | CCCSc1ccc2nc(NC(=O)OC)[nH]c2c1 | inactive
43 | O=C(O)CCCC[C@@H]1SC[C@@H]2NC(=O)N[C@@H]21 | inactive
44 | CCc1ccc(CCOc2ccc(CC3SC(=O)NC3=O)cc2)nc1 (stereo not given) | inactive
45 | COc1ccc2cc([C@H](C)C(=O)O)ccc2c1 | inactive
46 | COCCCOc1ccnc(CS(=O)c2nc3ccccc3[nH]2)c1C (stereo not given) | inactive
47 | O=C(O)c1cc(C(=O)O)cc(S(=O)(=O)O)c1 | inactive
48 | Cc1ccc2oc(=O)ccc2c1 | inactive
49 | Cc1occc(=O)c1O | inactive
50 | CCN(CC)c1ccc(C(=O)c2ccccc2C(=O)O)c(O)c1 | inactive
51 | CC(c1cc2ccccc2s1)N(O)C(N)=O (stereo not given) | inactive
52 | CC(C)c1ccc(S(=O)(=O)O)cc1 | inactive
53 | O=C(O)c1ccccc1C(c1ccc(O)cc1)c1ccc(O)cc1 | inactive
54 | OCc1cccnc1 | inactive
55 | COS(C)(=O)=O | inactive
56 | CCCCCC/C(C=O)=C\c1ccccc1 | inactive

Row | Compound | outcome
57 | CCCCCC1=CCCC1=O | inactive
58 | CCCCCOC(C)=O | inactive
59 | C#C[C@]1(O)CC[C@H]2[C@@H]3CCC4=CC(=O)CC[C@@H]4[C@H]3CC[C@@]21C | inactive
60 | CCCCC(CC)COC(=O)CCCCC(=O)OCC(CC)CCCC (stereo not given) | inactive
61 | COc1ccc(NC(C)=O)cc1N | inactive
62 | OC[C@H]1O[C@@](CO)(O[C@H]2O[C@H](CO)[C@@H](O)[C@H](O)[C@H]2O)[C@@H](O)[C@@H]1O | inactive
63 | Cc1cccnc1 | inactive
64 | NNc1nncc2ccccc12 | inactive
65 | CC1=CCC2CC1C2(C)C (stereo not given) | inactive
66 | O=C(O)CCCCCCCCCCC(=O)O | inactive
67 | CCN(CC)CCCC(C)Nc1ccnc2cc(Cl)ccc12 (stereo not given) | inactive
68 | CC(=O)Nc1ccccc1 | inactive
69 | CC(=O)CC(=O)Nc1ccccc1 | inactive
70 | OCC(CO)(CBr)CBr | inactive
71 | CCCCCCCCC/C=C/CC1CC(=O)OC1=O (stereo not given) | inactive
72 | CC[C@H](C)C(=O)O[C@H]1C[C@@H](C)C=C2C=C[C@H](C)[C@H](CC[C@@H]3C[C@@H](O)CC(=O)O3)[C@H]21 | inactive
73 | O=[N+]([O-])c1ccc(/C=C/c2ccc([N+](=O)[O-])cc2S(=O)(=O)O)c(S(=O)(=O)O)c1 | inactive
74 | CC1=CC(=O)NS(=O)(=O)O1 | inactive
75 | C=C(C)C(=O)Nc1ccc(Cl)c(Cl)c1 | inactive
